According to PubChem BioAssay (Tox21):
Inconclusive results are not listed. Activity calls are given as the source filed them. Unless noted, the call rests on the fitted dose curve.

Experiments:
[1] = Nuclear factor erythroid 2-related factor 2/antioxidant responsive element (Nrf2/ARE) small molecule agonists: qHTS cell viability counter screen in human keratinocytes (AID 1919968; active means well fitted curve in the direction sought with a large enough effect in the repeat runs; an effect the other way counts as inactive or inconclusive; further: nearly all actives have a fitted effect of over 55% in size)
Outline: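 KeratinoSens HaCaT cells, 1,500/well, preincubated 5 h, then exposed to compounds in DMSO for 23 h at 37 C/5% CO2. Viability read as CellTiter-Fluor fluorescence after 1 h, in the same wells as the ARE-luciferase read.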

[2] = Nuclear factor erythroid 2-related factor 2/antioxidant responsive element (Nrf2/ARE) small molecule agonists: luciferase reporter gene qHTS assay in human keratinocytes (AID 1919969); further: nearly all actives have a fitted effect of over 35% in size
[3] = target: Gonadotropin-releasing hormone receptor (Homo sapiens) (UniProt P30968); assay: Human gonadotropin-releasing hormone receptor (GnRHR) small molecule agonists, calcium flux assay in GnRHR-HEK293 cells (AID 1920063); further: nearly all actives have a fitted effect of over 35% in size
Chain of Gonadotropin-releasing hormone receptor (Homo sapiens) (P30968 whole entry, looked up): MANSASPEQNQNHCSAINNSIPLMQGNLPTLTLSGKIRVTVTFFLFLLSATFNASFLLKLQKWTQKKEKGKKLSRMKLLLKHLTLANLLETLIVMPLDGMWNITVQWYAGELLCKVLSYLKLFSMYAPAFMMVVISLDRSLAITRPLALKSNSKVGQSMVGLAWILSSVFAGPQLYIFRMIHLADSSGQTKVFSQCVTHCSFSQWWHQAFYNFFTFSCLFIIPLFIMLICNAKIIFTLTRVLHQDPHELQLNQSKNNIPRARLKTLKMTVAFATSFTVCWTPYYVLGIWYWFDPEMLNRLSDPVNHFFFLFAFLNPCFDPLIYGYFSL
Outline: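 HEK293 cells stably expressing human GnRHR were dye-loaded for 1 h at 37 C. Compound was added in agonist mode and fluorescence (Ex/Em 480/540) recorded kinetically for 3 min. Fifteen concentrations, triplicates.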

[4] = target: KiSS-1 receptor (Homo sapiens) (UniProt Q969F8); assay: Human kisspeptin (KISS1R) small molecule agonists, calcium flux assay in KISS1R-HEK293 cells (AID 1920064; active means well fitted curve in the direction sought with a large enough effect in the repeat runs; an effect the other way counts as inactive or inconclusive)
Chain of KiSS-1 receptor (Homo sapiens) (Q969F8 whole entry, looked up): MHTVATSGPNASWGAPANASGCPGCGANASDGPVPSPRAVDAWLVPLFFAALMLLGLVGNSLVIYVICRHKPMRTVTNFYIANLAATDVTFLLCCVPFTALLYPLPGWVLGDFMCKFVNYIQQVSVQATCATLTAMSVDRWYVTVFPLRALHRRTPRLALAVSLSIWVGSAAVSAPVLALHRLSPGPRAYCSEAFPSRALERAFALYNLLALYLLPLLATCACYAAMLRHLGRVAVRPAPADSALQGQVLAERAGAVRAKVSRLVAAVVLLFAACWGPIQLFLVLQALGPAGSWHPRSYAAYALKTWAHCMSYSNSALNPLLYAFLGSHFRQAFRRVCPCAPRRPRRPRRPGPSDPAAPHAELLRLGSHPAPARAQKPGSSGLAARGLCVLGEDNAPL
Outline: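 HEK293 cells stably expressing human KISS1R were loaded with calcium dye for 1 h at 37 C, then given compound; fluorescence (Ex/Em 480/540) was read kinetically for 3 min. Fifteen concentrations, triplicate.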

[5] = G protein-coupled receptor (GPCR) small molecule agonists, calcium flux assay: HEK293 wild type cell line counter screen (AID 1920065)
Outline: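 Wild-type HEK293 cells plated 18 h, loaded with calcium dye 1 h at 37 C, then compounds added in agonist mode (ATP as positive control). Kinetic fluorescence Ex/Em 480/540 recorded 3 min at 1 sec intervals; 15 concentrations, triplicate.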

[6] = p53 small molecule agonists, cell-based qHTS assay with human liver microsomes (AID 1963577);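 further: p53 response element beta-lactamase reporter cells with liver microsomes plus NADPH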
Outline: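 Steps: plate p53RE-bla cells, incubate 5 h at 37 C; add compound in DMSO; add microsomes (0.5 mg/mL final) and NADPH (0.5 mg/mL final); incubate 16 h at 37 C; add LiveBLAzer, 2 h RT; read fluorescence.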

[7] = p53 small molecule agonists, cell-based qHTS assay with rat liver microsomes (AID 1963578)
Outline: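 Metabolic activation is supplied by rat liver microsomes with NADPH (each 0.5 mg/mL final). p53RE-bla cells incubate with compound 16 h at 37 C; reporter activity is measured by LiveBLAzer fluorescence.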

[8] = p53 small molecule agonists, cell-based qHTS assay with human liver microsomes: qHTS cell viability counter screen (AID 1963579); further: nearly all actives have a fitted effect of over 45% in size
Outline: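 After the 460/530 nm beta-lactamase read, CellTiter-Glo was added to the same wells and luminescence measured after 30 min at room temperature, giving viability of p53RE-bla cells treated 16 h with compounds plus microsomes and NADPH.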

[9] = p53 small molecule agonists, cell-based qHTS assay with rat liver microsomes: qHTS cell viability counter screen (AID 1963580); further: nearly all actives have a fitted effect of over 45% in size
Outline: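 p53RE-bla HCT-116 cells (4,000/well) rested 5 h at 37 C, then given Tox21 compounds in DMSO with rat liver microsomes (0.5 mg/mL final) plus NADPH (0.5 mg/mL final) for 16 h at 37 C. Viability read by CellTiter-Glo luminescence after 30 min at room temperature.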

[10] = p53 small molecule agonists, cell-based qHTS assay: qHTS cell viability counter screen (AID 1963581); further: nearly all actives have a fitted effect of over 45% in size
Outline: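 p53RE-bla HCT-116 cells, compounds added 5 h after plating and incubated 16 h at 37 C. Cytotoxicity measured in the same wells as intracellular ATP by CellTiter-Glo luminescence after 30 min at room temperature.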

[11] = p53 small molecule agonists, cell-based qHTS assay (AID 1963582; active means well fitted activation curve with a large enough effect in the signal ratio in the repeat runs, not every such curve was filed as active; the % refers to the signal ratio)
Outline: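 p53RE-bla reporter cells, compounds added in DMSO after 5 h plating, incubated 16 h at 37 C. Beta-lactamase read via 2 h room-temperature LiveBLAzer B/G FRET substrate, fluorescence intensity.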

[12] = target: 5-hydroxytryptamine receptor 2A (Homo sapiens) (UniProt P28223); assay: 5-hydroxytryptamine receptor 2A (HTR2A) small molecule antagonists, cell-based qHTS assay (AID 1963586); further: nearly all actives have a fitted effect of over 45% in size
Chain of 5-hydroxytryptamine receptor 2A (Homo sapiens) (P28223 whole entry, looked up): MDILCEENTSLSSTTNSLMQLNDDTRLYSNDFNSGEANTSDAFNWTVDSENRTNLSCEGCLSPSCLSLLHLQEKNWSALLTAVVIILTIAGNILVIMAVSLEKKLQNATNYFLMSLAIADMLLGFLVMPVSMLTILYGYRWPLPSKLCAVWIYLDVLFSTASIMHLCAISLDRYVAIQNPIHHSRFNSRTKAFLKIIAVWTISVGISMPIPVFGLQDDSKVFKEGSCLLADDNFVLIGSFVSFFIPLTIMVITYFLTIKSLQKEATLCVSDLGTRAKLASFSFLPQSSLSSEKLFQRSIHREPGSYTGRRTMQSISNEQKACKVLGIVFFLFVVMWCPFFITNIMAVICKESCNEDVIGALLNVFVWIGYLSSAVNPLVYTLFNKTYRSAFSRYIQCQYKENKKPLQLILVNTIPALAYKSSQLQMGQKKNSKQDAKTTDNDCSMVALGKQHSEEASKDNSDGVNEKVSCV
Outline: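 Antagonist-mode intracellular calcium assay: DOI (4 nM) added after 5 min compound pre-incubation at room temperature to dye-loaded HTR2A-CHO cells. Fluorescence followed for 3 min, sampled every second.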

[13] = target: 5-hydroxytryptamine receptor 2A (Homo sapiens) (UniProt P28223); assay: 5-hydroxytryptamine receptor 2A (HTR2A) small molecule agonists, cell-based qHTS assay (AID 1963587); further: nearly all actives have a fitted effect of over 30% in size
Outline: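 HTR2A-CHO cells, plated 18 h at 37 C/5% CO2, dye-loaded 1 h at 37 C; compounds in DMSO added by pin tool (agonist mode). Intracellular calcium flux read as kinetic fluorescence on FDSS over 2 min at 1 s intervals.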

[14] = target: Muscarinic acetylcholine receptor M1 (Homo sapiens) (UniProt P11229); assay: Cholinergic receptor muscarinic 1 (CHRM1) small molecule antagonists, cell-based qHTS assay (AID 1963588); further: nearly all actives have a fitted effect of over 40% in size
Chain of Muscarinic acetylcholine receptor M1 (Homo sapiens) (P11229 whole entry, looked up): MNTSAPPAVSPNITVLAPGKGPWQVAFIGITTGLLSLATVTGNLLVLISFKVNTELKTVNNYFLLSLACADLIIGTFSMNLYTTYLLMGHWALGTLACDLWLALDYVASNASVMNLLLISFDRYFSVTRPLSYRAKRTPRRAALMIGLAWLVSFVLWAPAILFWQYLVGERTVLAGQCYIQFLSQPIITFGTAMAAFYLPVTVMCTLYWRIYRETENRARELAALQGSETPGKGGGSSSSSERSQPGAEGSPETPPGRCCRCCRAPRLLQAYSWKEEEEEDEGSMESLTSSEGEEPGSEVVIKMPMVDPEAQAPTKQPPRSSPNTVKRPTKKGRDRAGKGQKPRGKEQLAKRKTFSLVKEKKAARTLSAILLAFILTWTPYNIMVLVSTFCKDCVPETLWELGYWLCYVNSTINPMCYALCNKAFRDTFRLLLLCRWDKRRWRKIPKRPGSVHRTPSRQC
Outline: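 CHRM1-CHO calcium-flux assay, antagonist mode. Cells were seeded 18 h, dye-loaded 1 h at 37 C and given compound for 5 min at RT, then acetylcholine was added at 50nM. FDSS fluorescence was read 3 min; 15 concentrations, three runs.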

[15] = target: Muscarinic acetylcholine receptor M1 (Homo sapiens) (UniProt P11229); assay: Cholinergic receptor muscarinic 1 (CHRM1) small molecule agonists, cell-based qHTS assay (AID 1963589); further: nearly all actives have a fitted effect of over 35% in size
Outline: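 CHO cells stably expressing human CHRM1 were loaded with calcium dye for 1 h at 37 C, then compound was added in agonist mode. Intracellular calcium fluorescence was followed kinetically at 1 s intervals. Fifteen concentrations were tested in three independent runs.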

[16] = cAMP Responsive Elements (CRE) small molecule agonists, cell-based qHTS assay (AID 1963590)
Outline: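 CRE-bla HEK 293T cells, 2,000/well in DMEM with 10% dialyzed FBS and 25 mM HEPES, pre-incubated 18 h at 37 C, then exposed to compound 3 h at 37 C. Beta-lactamase reporter read with LiveBLAzer B/G FRET substrate after 2 h at room temperature.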

[17] = cAMP Responsive Elements (CRE) small molecule antagonists, cell-based qHTS assay (AID 1963591; active means well fitted inhibition curve with a large enough effect in the signal ratio in the repeat runs, not every such curve was filed as active; the % refers to the signal ratio)
Outline: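 CRE-bla HEK293T cells plated 18 h, then given compound plus NKH477 at 0.25 uM final for 3 h at 37C. Beta-lactamase reporter read with LiveBLAzer B/G FRET substrate after 2 h at room temperature.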

[18] = target: D(2) dopamine receptor (Homo sapiens) (UniProt P14416); assay: Dopamine D2 receptor (DRD2) small molecule agonists, cell-based qHTS assay (AID 1963594); further: nearly all actives have a fitted effect of over 35% in size
Chain of D(2) dopamine receptor (Homo sapiens) (P14416 whole entry, looked up): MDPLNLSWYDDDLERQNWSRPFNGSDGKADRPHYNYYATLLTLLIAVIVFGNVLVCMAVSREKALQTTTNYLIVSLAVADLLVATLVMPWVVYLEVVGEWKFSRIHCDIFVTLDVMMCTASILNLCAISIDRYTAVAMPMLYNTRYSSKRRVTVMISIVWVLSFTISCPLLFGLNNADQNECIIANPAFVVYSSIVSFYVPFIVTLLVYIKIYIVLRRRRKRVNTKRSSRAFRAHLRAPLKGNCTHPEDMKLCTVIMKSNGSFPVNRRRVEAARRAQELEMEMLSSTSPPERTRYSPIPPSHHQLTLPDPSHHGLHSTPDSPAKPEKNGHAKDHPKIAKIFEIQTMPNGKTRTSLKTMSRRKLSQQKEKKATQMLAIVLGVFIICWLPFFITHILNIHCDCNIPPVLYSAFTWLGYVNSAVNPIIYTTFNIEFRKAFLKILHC
Outline: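 HEK293 cells stably expressing DRD2 were cultured 24 h at 37 C, then given Ro20-1724 (0.1 mM final) and compounds for 10 min at room temperature. NKH477 (200nM) was then added for 30 min. cAMP was read by HTRF.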

[19] = target: D(2) dopamine receptor (Homo sapiens) (UniProt P14416); assay: Dopamine D2 receptor (DRD2) small molecule antagonists, cell-based qHTS assay (AID 1963595; active means well fitted inhibition curve with a large enough effect in the signal ratio in the repeat runs, with a control signal flat; the % refers to the signal ratio)
Outline: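 Human DRD2 antagonist qHTS measuring cAMP by HTRF. The cells are exposed to compound for 10 min, then to NKH477 (200 nM) and quinpirole (12 nM) for 30 min at RT, with Ro20-1724 (0.1 mM) present throughout.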

Measured: Potency

C/C(=C1\CCOC(=O)S1)N(C=O)Cc1cnc(C)nc1N
not listed: [19]
inactive: all other assays above

C/C(=C(\CCO)SS/C(CCO)=C(\C)N(C=O)Cc1cnc(C)nc1N)N(C=O)Cc1cnc(C)nc1N
inactive: all assays above

CCC(N)(CO)CO
inactive: all assays above

CCC(C)C1CCCCC1=O (stereo not given)
not listed: [18]
inactive: all other assays above

N=C(N)c1ccc2cc(OC(=O)c3ccc(N=C(N)N)cc3)ccc2c1
inactive: all assays above

CCOC(=O)c1c(C)n(C)c2ccc(O)cc12
not listed: [19]
inactive: all other assays above

FC(F)(F)C(Cl)Br (stereo not given)
inactive: all assays above
